We go through five compounds from PubChem BioAssay.

Activity calls are given as the source filed them.

Experiment [1] deals with Human papillomavirus type 1a protein E7 (residues 44-93). Briefly: small molecules binding HPV E7 44-93 – biochemical, small-molecule microarray, residues 44-93, 635 nm fluorescence, primary screen (AID 1108).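 Also: E7 fragment applied at 1 µg/mL in TBST for 1 h at 4 C; score combines spot fluorescence with its signal to noise ratio.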 The conditions noted are these: fluorescence 635 nm, higher = more signal.
The nature of experiment [2]: hepatitis C replication reporter changes, two-sided – Huh7 cells, luciferase reporter, HCV replication inhibitor project, primary screen (AID 1109).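 Also: huh7 hepatoma cells harbouring a luciferase neomycin HCV replicon reporter; luciferase luminescence as measure of HCV replicon replication; test concentration not given here.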 The conditions noted are these: Huh7 HCV replicon luciferase reporter, 48 h; higher = more signal. For orientation: In a reporter assay the amount or activity of a reporter protein is the signal.
The target of experiment [3] is Left-right determination factor 2 (Homo sapiens) (UniProt O00292). In words: small molecules binding LEFTY2 protein – biochemical, small-molecule microarray, 635 nm fluorescence scan, primary screen (AID 1110). The conditions noted are these: higher = more signal.
In experiment [4] the target is Calmodulin-1 (Homo sapiens) (UniProt P0DP23). Briefly: small molecules binding calmodulin-1 with EGTA – biochemical, small-molecule microarray, Cy5-labelled CALM1, profiling panel (AID 1111).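 Also: labelled calmodulin applied in Tris saline Tween buffer holding calcium plus EGTA and DTT.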 Particulars: Cy5-CALM1 binding fluorescence, higher = more signal.
For experiment [5] the target is unchanged. In words: small molecules binding Ca-loaded calmodulin-1 – biochemical, small-molecule microarray, Cy5-labelled CALM1, plus calcium, artefact control for SMM control-protein annotation, profiling panel (AID 1112).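 Also: score merges spot fluorescence with signal to noise from triplicate slides.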 The conditions noted are these: Cy5-CALM1 binding fluorescence, higher = more signal.
Experiment [6] can be described thus: probe aWnt5a binding to arrayed compounds – biochemical, biotinylated probe, 635/667 nm fluorescence, primary screen (AID 1113).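 Also: score merges 667 nm fluorescence intensity with signal-to-noise per printed feature.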 Particulars: small-molecule microarray, higher = more signal.
Experiment [7] in a line: probe aShh binding to arrayed compounds – biochemical, biotinylated probe, 635/667 nm fluorescence, primary screen (AID 1114).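 Also: probe is biotin-labelled aShh protein from a stem cell growth factor screen; measures binding of labelled protein to compounds printed on the slide; score merges feature fluorescence at 667 nm with signal-to-noise.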 The conditions noted are these: small-molecule microarray, higher = more signal.
Experiment [8] in a line: probe aNog binding to arrayed compounds – biochemical, biotinylated probe, 635/667 nm fluorescence, primary screen (AID 1115).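 Also: probe is biotinylated aNog protein used at 0.15 µg/mL for 1 h at 4 C; z-score combines 667 nm fluorescence of each spot with its signal to noise.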 The conditions noted are these: small-molecule microarray, higher = more signal.
In experiment [9] the target is Torsin-1A-interacting protein 1 (Homo sapiens) (UniProt Q5JTV8). In words: compound microarray binding of lysate hLAP1 – cell lysate, small-molecule microarray, COS7 lysate, 635/667 nm fluorescence, primary screen (AID 1116). Particulars: 635 nm fluorescence, higher = more signal.
In experiment [10] the target is Alpha-bungarotoxin (Bungarus multicinctus) (UniProt P60615). In words: compounds binding labelled alpha-BTX control protein – biochemical, small-molecule microarray, Alexa647 label, 635/667 nm fluorescence, artefact control for SMM control protein annotation, profiling panel (AID 1117). The conditions noted are these: alpha-BTX-A647 binding fluorescence, higher = more signal.

For a further experiment, the target named is Albumin (Bos taurus) (UniProt P02769). Briefly: compounds binding labelled BSA control protein – biochemical, small-molecule microarray, Alexa647 label, 635/667 nm fluorescence, artefact control for SMM control protein annotation, profiling panel (AID 1118).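 Also: score merges 667 nm emission intensity and signal-to-noise per printed compound spot.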 The conditions noted are these: BSA-A647 binding, fluorescence 635 nm, higher = more signal.
Experiment [11] in a line: probe aXIP binding to arrayed compounds – biochemical, NeuroSMM set, 635/667 nm fluorescence, primary screen (AID 1119).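 Also: probe is the protein aXip251-270 applied at 1 µg/mL to compound-printed slides; binding of probe to printed compounds measured as 667 nm fluorescence plus signal to noise.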 The conditions noted are these: small-molecule microarray, higher = more signal, called active from +8 up or from −8 down.
The nature of experiment [12]: probe aNOTCH3 binding on compound microarray – biochemical, small-molecule microarray, 635/667 nm fluorescence, primary screen (AID 1120).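 Also: probe is a biotin-tagged antibody raised against NOTCH3 rather than NOTCH3 protein; score merges spot fluorescence near 667 nm with spot signal to noise.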 Particulars: higher = more signal.
Experiment [13] in a line: probe aNOTCH2 binding on compound microarray – biochemical, small-molecule microarray, 635/667 nm fluorescence, primary screen (AID 1121).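 Also: score merges feature fluorescence read at 667 nm with its signal to noise.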 Particulars: higher = more signal.
Experiment [14] deals with Carbonic anhydrase 2 (Homo sapiens) (UniProt P00918). Briefly: compounds binding carbonic anhydrase 2 – biochemical, small-molecule microarray, Alexa647-labelled CAII, profiling panel (AID 1122). The conditions noted are these: CAII-A647 binding fluorescence, higher = more signal.
A short description of experiment [15]: COS7 lysate on small-molecule microarray, probe aHis, 635 nm (AID 1123).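 Also: z-score combines 667nm fluorescence intensity with signal-to-noise per printed compound spot.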 The conditions noted are these: COS7 cell lysate, fluorescence, higher = more signal.
Experiment [16] is described as follows: probe aLAP1 signal on lysate-treated microarray – cell lysate, small-molecule microarray, COS7 lysate, primary screen (AID 1124).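 Also: lysate comes from COS7 cells expressing LAP1 and is applied at 0.3 µg/mL; score merges spot fluorescence near 667 nm with signal-to-noise over triplicate slides.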 The conditions noted are these: probe aLAP1, fluorescence, higher = more signal.
The subject of a further experiment is Sam68 (KHDRBS1). In words: compounds binding KHDRBS1 protein – biochemical, small-molecule microarray, 635 nm fluorescence, primary screen (AID 1125).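 Also: score merges 667 nm channel intensity with signal to noise over triplicate slides.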 The conditions noted are these: higher = more signal.
Experiment [17] concerns Chordin-like protein 2 (CHRDL2). In words: compounds binding chordin-like 2 – biochemical, small-molecule microarray, 635 nm fluorescence, primary screen (AID 1126).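 Also: printed compound slides probed with Chrdl2 protein at 4 µg/mL for 1 h at 4 C; score merges 667 nm emission intensity with signal to noise over three replicate slides.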 The conditions noted are these: fluorescence 635 nm, higher = more signal.
In experiment [18] the target is Concanavalin-A (Canavalia ensiformis) (UniProt P02866). Briefly: compounds binding concanavalin A lectin – biochemical, small-molecule microarray, Alexa647 label, 635 nm, artefact control for SMM control protein annotation, primary screen (AID 1127).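 Also: z combines 667 nm emission intensity with signal-to-noise across three replicate slides.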 The conditions noted are these: ConA-A647 binding fluorescence, higher = more signal.
Sequence of Concanavalin-A (Canavalia ensiformis) (P02866 whole entry, looked up): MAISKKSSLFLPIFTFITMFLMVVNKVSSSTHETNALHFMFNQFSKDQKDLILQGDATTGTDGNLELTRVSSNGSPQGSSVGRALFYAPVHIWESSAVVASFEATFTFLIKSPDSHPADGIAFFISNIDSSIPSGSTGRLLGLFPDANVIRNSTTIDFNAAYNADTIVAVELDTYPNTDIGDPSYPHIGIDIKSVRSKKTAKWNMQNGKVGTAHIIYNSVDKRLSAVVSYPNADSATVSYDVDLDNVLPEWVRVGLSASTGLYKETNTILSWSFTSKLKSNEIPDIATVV

Sequence of Albumin (Bos taurus) (P02769 whole entry, looked up): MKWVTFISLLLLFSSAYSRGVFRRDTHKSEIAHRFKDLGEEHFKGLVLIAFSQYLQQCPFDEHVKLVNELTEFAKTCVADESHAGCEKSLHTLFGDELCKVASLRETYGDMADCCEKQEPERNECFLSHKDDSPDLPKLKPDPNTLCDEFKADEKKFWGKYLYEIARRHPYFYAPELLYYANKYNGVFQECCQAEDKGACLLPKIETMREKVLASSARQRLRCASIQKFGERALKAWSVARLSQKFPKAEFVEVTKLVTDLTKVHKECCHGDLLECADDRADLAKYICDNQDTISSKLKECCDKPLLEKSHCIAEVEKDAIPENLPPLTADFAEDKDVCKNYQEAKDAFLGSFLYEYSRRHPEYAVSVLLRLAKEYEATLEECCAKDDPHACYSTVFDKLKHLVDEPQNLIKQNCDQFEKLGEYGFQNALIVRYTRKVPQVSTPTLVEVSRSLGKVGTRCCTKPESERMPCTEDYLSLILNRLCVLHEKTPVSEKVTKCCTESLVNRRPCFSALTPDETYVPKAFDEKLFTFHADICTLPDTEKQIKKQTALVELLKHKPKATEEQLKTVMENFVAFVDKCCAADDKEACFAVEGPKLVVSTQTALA
Sequence of Left-right determination factor 2 (Homo sapiens) (O00292 whole entry, looked up): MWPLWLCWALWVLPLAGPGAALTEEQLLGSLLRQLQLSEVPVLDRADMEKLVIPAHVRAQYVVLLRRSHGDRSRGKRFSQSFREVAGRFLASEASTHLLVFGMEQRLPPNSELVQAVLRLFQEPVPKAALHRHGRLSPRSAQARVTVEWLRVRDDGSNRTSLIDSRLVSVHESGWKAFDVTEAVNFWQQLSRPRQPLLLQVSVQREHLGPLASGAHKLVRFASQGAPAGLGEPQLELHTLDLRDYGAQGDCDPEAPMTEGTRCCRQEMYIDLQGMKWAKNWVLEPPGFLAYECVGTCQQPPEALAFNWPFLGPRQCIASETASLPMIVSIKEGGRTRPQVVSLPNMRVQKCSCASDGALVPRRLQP
Sequence of Alpha-bungarotoxin (Bungarus multicinctus) (P60615 whole entry, looked up): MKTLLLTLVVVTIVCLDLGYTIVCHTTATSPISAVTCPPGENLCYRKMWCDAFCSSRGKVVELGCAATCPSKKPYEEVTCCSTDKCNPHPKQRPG
Sequence of Torsin-1A-interacting protein 1 (Homo sapiens) (Q5JTV8 whole entry, looked up): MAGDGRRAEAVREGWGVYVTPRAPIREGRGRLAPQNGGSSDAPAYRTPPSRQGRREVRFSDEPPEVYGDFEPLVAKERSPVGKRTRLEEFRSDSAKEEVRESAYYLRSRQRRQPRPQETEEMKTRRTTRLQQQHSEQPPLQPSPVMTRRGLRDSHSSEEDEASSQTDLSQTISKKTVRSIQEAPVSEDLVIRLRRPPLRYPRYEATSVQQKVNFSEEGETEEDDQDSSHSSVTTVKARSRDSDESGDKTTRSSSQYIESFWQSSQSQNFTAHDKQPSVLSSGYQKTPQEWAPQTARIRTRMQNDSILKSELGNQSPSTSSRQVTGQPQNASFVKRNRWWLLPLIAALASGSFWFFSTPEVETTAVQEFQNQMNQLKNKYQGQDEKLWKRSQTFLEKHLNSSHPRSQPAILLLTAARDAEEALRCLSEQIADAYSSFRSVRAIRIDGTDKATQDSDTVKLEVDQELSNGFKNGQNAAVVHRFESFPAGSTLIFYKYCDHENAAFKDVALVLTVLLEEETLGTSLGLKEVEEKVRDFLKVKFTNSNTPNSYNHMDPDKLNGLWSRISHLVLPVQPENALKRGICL

On to `COCCOC(=O)N1C(=O)[C@@]2(c3cc(C#CCC(C(=O)OC)C(=O)OC)ccc31)[C@H](C(=O)N1CCCCCCC1)[C@H]1C(=O)O[C@H](c3ccccc3)[C@H](c3ccccc3)N1[C@@H]2c1ccc(OCCO)cc1`, for which the composite z-score in [1] is 1.49; in experiment [3] it was 1.33; in experiment [4], 2.48; in experiment [5] it was 1.67; in experiment [6], 1.21; in experiment [7], 1.19. The composite z-score in experiment [8] is 3.01; in experiment [9], 4.31; in experiment [10], 3.31; with Albumin (Bos taurus) it was 0.786; in experiment [12], 1.61; in experiment [13], 0.738. The composite z-score in experiment [14] was found to be 0.643; in [15] it was 3.78; in [16] it was 1.06; in the experiment with Sam68 (KHDRBS1) it was 1.3; in experiment [17], 1.53; in experiment [18] it was 1.15. Besides, in [2], the z-score was -0.981. Further, in experiment [11], the composite Z-score is 4.41 (inactive).
Turning to `C=CCC(OC(C)=O)[C@@H]1[C@@H](N(Cc2cccc3ccccc23)C(=O)c2cccc3ccccc23)c2cc(OCCCO)ccc2N1C(=O)c1ccc2ccccc2n1` (stereo not given in full), the composite z-score in experiment [1] was -0.316; in experiment [3], 0.146; in experiment [4] it was -0.301; in experiment [5], 0.117; in experiment [6] it was -0.208; in experiment [7] it was -0.138. In addition, the composite z-score in experiment [8] was 0.151; in experiment [9], -0.117; in [10] it was -0.198; with Albumin (Bos taurus) it was -0.0648; in experiment [12], 0.0556; in experiment [13] it was -0.0323. Besides, the composite z-score in experiment [14] was -0.12; in experiment [15], 0.656; in [16], -0.342; with Sam68 (KHDRBS1), -0.0153; in experiment [17], 0.366; in experiment [18], -0.0505. In experiment [2], the z-score was 1.21. For the same compound, in [11], the composite Z-score is 0.639 (inactive).
Take `COCCOC(=O)N1C(=O)[C@@]2(c3cc(C#CC4=CCCCC4)ccc31)[C@H](C(=O)N1CCc3cc(OC)c(OC)cc3C1)[C@H]1C(=O)O[C@H](c3ccccc3)[C@H](c3ccccc3)N1[C@@H]2c1ccccc1OCCO`: the composite z-score is 0.899 in [1]; 0.546 in experiment [3]; 0.805 in experiment [4]; 0.512 in [5]; -0.107 in experiment [6]; -0.153 in experiment [7]. Also, the composite z-score is 0.365 in [8]; 0.261 in experiment [9]; 0.917 in [10]; -0.092 with Albumin (Bos taurus); -0.068 in experiment [12]; -0.118 in experiment [13]. The composite z-score is -0.0205 in experiment [14]; -0.0785 in experiment [15]; 0.498 in [16]; 0.6 in the experiment with Sam68 (KHDRBS1); 1.03 in experiment [17]; 1.07 in [18]. This compound also came in with a z-score in [2] of -1.35. For the same compound, the composite Z-score in experiment [11] is -0.243 (inactive).
On to `CC(C)C[C@@H]1NC(=O)[C@@H]2C[C@H](C(=O)NCCCCCC[N+](C)(C)C)[C@H](c3ccc(O)cc3)N2C1=O`, for which the composite z-score was 1.15 in [1]; 0.424 in [3]; 0.669 in [4]; -1.15 in experiment [5]; -0.208 in experiment [6]; 0.246 in [7]. The composite z-score in experiment [8] is -0.158; in experiment [9] it was 0.912; in experiment [10] it was 2; with Albumin (Bos taurus) it was -0.0787; in [12], 0.0562; in experiment [13], -0.189. In addition, the composite z-score in experiment [14] was determined as 0.678; in experiment [15], 1.58; in experiment [16] it was 0.301; in the experiment on Sam68 (KHDRBS1), 1.25; in [17] it was 1.33; in [18] it was 0.989. In [2], this compound had a z-score of 0.0338. Also, in [11], the composite Z-score was 0.729 (inactive).
In the case of `COc1ccc(CCN2C(=O)[C@@]3(Cc4ccccc42)c2ccccc2C(=O)N(Cc2ccccc2Cl)[C@H]3c2ccc(CO)cc2)cc1`, the composite z-score in [1] was -0.782; in experiment [3], -0.622; in experiment [4] it was 0.102; in [5], 0.45; in [6] it was -0.176; in [7] it was -0.138. Also, the composite z-score in [8] was -0.272; in experiment [9], 0.0577; in experiment [10], 0.0121; with Albumin (Bos taurus) it was -0.091; in experiment [12] it was -0.125; in [13], -0.137. The composite z-score in experiment [14] was 0.855; in experiment [15], -0.247; in experiment [16], 0.296; with Sam68 (KHDRBS1), -0.383; in [17], -1.06; in experiment [18], -0.199. Moreover, the z-score in [2] is 0.0889. The composite Z-score in experiment [11] was -0.0503 (inactive).
